Compound activity (PubChem BioAssay)
DAT uptake mod = changed hDAT dopamine uptake under cocaine IC80, either direction, primary screen, cocaine antagonist project, cell-based, LLC-PK1 hDAT, [14C]-dopamine uptake, MLSMR; Sodium-dependent dopamine transporter (Homo sapiens), Q01959; AID 449768, 2010; B-score at 10 µM; 1.3% of 110,000 active; LLC-PK1 hDAT cells, [14C]-dopamine uptake with cocaine IC80; actives deviate in either direction;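 active means Z score or B-score, a plate-position-corrected score, falls beyond the plate's 99.7% confidence bounds, in either direction; inactive means both scores lie inside the 99.7% bounds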
GALR2 agonist = GALR2 receptor agonists, primary screen, cell-based; Galanin receptor type 2 (Homo sapiens), O43603; GALR2-expressing cells, agonist activation read-out; AID 803, 2007; activation, % (concentration not given with the values); 0.48% of 140,000 active; in the data active means activation above about 5%, passing the limit was not always enough
Target sequence (O43603 whole entry, looked up): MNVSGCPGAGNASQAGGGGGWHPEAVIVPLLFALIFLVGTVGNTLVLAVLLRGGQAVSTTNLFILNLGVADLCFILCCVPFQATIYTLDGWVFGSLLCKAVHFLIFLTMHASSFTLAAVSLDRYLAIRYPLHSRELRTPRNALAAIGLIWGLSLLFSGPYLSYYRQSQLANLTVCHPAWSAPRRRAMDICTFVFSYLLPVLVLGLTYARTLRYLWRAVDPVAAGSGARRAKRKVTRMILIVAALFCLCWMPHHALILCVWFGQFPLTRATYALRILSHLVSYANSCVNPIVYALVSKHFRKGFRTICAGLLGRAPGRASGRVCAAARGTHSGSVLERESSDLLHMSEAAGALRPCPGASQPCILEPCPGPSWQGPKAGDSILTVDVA
S1P2 antag = human S1P2 receptor antagonists, primary screen, cell-based. 0.21% of 97,000 active. AID 736, 2007. cell-based S1P2 antagonist assay, inhibition at 5 uM. Sphingosine 1-phosphate receptor 2 (Homo sapiens), O95136. inhibition, % at 5 µM; in the data active means inhibition above about 45%;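 further: CRE beta-lactamase reporter cells expressing human S1P2 stimulated with S1P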
GALR2 antag = GALR2 antagonists in receptor-expressing cells, primary screen; inhibition, % at 4 µM; antagonist mode; AID 828, 2007; Galanin receptor type 2 (Homo sapiens), O43603; 0.39% of 140,000 active; in the data active means inhibition above about 27%;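 further: cells stimulated with galanin 1-16 at roughly its EC80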
S1P2 ag = S1P2 receptor agonists, primary screen, cell-based; Sphingosine 1-phosphate receptor 2 (Homo sapiens), O95136; S1P2-expressing cell line, agonist reporter read-out; activation, % at 4.5 µM; 0.46% of 97,000 active; AID 729, 2007; in the data active means activation above about 16%
Of the large screens only hits and unclear results are named; the others gave an inactive call. Rows were chosen to be rich in hits. Some 2.1% of all compounds tested hit in one or more screens of this group.

CN(C(=O)COc1cc(=O)n(C)c2ccccc12)c1ccc(Cl)cc1	none
CC(=O)NS(=O)(=O)c1ccc(NC(=O)c2ccc(Br)o2)cc1	DAT uptake mod -8.42
CCN1CCN(Cc2ccc(NC(=O)c3ccc(C)c(NC(=O)c4ccno4)c3)cc2C(F)(F)F)CC1	none (no result: GALR2 agonist, S1P2 antag, GALR2 antag, S1P2 ag)
O=C(CSc1nc2ccccc2[nH]1)NCC1CCCO1 (configuration not stated)	none (no result: DAT uptake mod, S1P2 antag, S1P2 ag)
CCC1=C(OC(=O)N(CC)CC)N2C(=O)OC(=NCc3ccccc3)[C@]2(C)[C@H]2C1=CC[C@H]1C(=O)N(c3ccccc3)C(=O)[C@H]12	DAT uptake mod 1.8 (no result: GALR2 agonist, S1P2 antag, GALR2 antag, S1P2 ag)
CC(=O)C1C(c2ccccc2OC(F)F)NC(=O)NC1(O)C(F)(F)F (configuration not stated)	none (no result: DAT uptake mod)
O=C(NC1CCCC1)c1cnc2n(c1=O)CCS2	none
COc1cc2c(cc1OC)CN(c1ccc([N+](=O)[O-])cc1C#N)CC2	none (no result: DAT uptake mod, S1P2 antag, S1P2 ag)
COc1cc2c(cc1OC)C(c1ccc(-c3ccc(Cl)c(Cl)c3)o1)=NCC2	S1P2 ag 19
O=C1[C@H]2[C@@H](C(=O)N1c1cc(Cl)cc(Cl)c1)[C@]1(C(=O)Nc3ccccc31)N1CCC[C@@H]21	DAT uptake mod 3.8
O=C(Nc1ccc([N+](=O)[O-])cc1)Nc1ccc(OC(F)F)c(Cl)c1	none (no result: DAT uptake mod, S1P2 antag, S1P2 ag)
O=C(NCCCCNC(=O)c1ccco1)c1ccco1	none
Cc1cccc(NC(=O)CSc2nnc(CSc3nc(C)cc(C)n3)n2Cc2ccco2)c1	DAT uptake mod 2.8
COc1ccc(CCN2CC(C#N)=C3c4cc(OC)c(OC)cc4CCN3C2)cc1OC	DAT uptake mod 3.4, S1P2 ag 24
COc1ccccc1NC(=O)NCCCl	DAT uptake mod -2.41
CC(C)OC(=O)CSc1nnc(SCc2cccc3ccccc23)s1	none
O=C(O)c1ccc(-c2ccc(Cl)cc2Cl)o1	none
CCc1cc2cc(C(=O)N3CCN(Cc4ccccc4)CC3)sc2s1	DAT uptake mod 2.6
C=CCOC(=O)C1=C[C@H](c2csc3ccccc23)C[C@H](OCc2ccc(CO)cc2)O1	none (no result: GALR2 agonist, S1P2 antag, GALR2 antag, S1P2 ag)
CCn1c(=O)c(C(=O)NCc2cccnc2)c(O)c2ccccc21	DAT uptake mod -8.39
CC(=O)NCCn1c(SCc2cc(=O)n3cc(Cl)ccc3n2)nc2ccccc2c1=O	S1P2 ag 22
CC(C)OCCCn1c(=NC(=O)c2ccncc2)c(C#N)cc2c(=O)n3ccccc3nc21	GALR2 agonist 12, S1P2 ag 41
O=C(CSC1=NCCS1)N1CCN(c2ccc(Cl)cc2)CC1	DAT uptake mod 2.6
Cc1cc(Cl)ccc1OC(C)C(=O)Nc1ccc([N+](=O)[O-])cn1 (configuration not stated)	none (no result: DAT uptake mod, S1P2 antag, S1P2 ag)
c1ccc2[nH]c(CSc3ncnc4c3oc3ccccc34)nc2c1	S1P2 ag 31.6
CCn1c(SCC(=O)c2ccc3c(c2)Cc2ccccc2-3)nnc1-c1ccc(N)cc1	DAT uptake mod 1.71
[O-]/C(=C(\C(=S)Nc1cccc2ccccc12)[n+]1ccccc1)c1ccc2c(c1)OCCO2	none
Cc1cc(Nc2ccc(Cl)cc2)nc(NCc2ccccc2)n1	none (no result: DAT uptake mod, S1P2 antag, S1P2 ag)
COc1ccc(N2CC(NC(=O)NCCC(C)C)CC2=O)cc1 (configuration not stated)	none (no result: DAT uptake mod, S1P2 antag, S1P2 ag)
COC(=O)c1ccccc1NC(=O)c1cc2ncc(Br)cn2n1	DAT uptake mod -2.35
C=CCn1c(SCC(=O)Nc2ncc(Cc3cc(C(F)(F)F)ccc3Cl)s2)nnc1-c1ccncc1	none
COc1ccccc1NS(=O)(=O)c1cc([N+](=O)[O-])ccc1N/N=C/c1c[nH]c2ccccc12	S1P2 antag 62
CC(=O)c1cccc(NC(=O)c2ccc(Br)o2)c1	none (no result: S1P2 antag, S1P2 ag)
COc1cc2c(cc1OC)C(c1ccc(-c3cc(Cl)ccc3Cl)o1)=NCC2	S1P2 ag 39
Cc1cc(C)c(S(=O)(=O)N(C)CC(N)=O)c(C)c1	none
CCOc1ccc(S(=O)(=O)N2c3ccccc3CC2C)cc1 (configuration not stated)	DAT uptake mod -2.72
Cc1c(C(=O)N(C)C)c2ccc(Cl)cc2n1O	none (no result: DAT uptake mod, S1P2 antag, S1P2 ag)
Cc1cccc(C(C)C)c1NC(=O)c1ccc(CN(c2ccccc2)S(=O)(=O)c2ccccc2)cc1	none (no result: DAT uptake mod, S1P2 antag, S1P2 ag)
Cc1ccc(OCCNC(=O)c2ccco2)cc1C	S1P2 ag 50
Cc1ccccc1-n1nc2c(c1NC(=O)c1ccc(Br)o1)CSC2	none
Nc1ccc(S(=O)(=O)c2ccc(Cl)cc2)cc1	DAT uptake mod -3.09
C=CCn1c(NC)cc(=O)n(C)c1=O	DAT uptake mod -9.14
CN(c1ccc(Cl)cc1)c1cc(=O)n(C)c2ccccc12	DAT uptake mod 3.07
O=C(CN1CCN(S(=O)(=O)c2ccc3ccccc3c2)CC1)Nc1ccc2c(c1)CCC2	none (no result: DAT uptake mod, S1P2 antag, S1P2 ag)
CCOC(=O)N1CCN(C(=O)Cn2cc3c(n2)CCCC3)CC1	DAT uptake mod -7.86 (no result: S1P2 antag, S1P2 ag)
NC(=O)c1ccc(Sc2nnc(-c3cccs3)n2CC2CCCO2)c([N+](=O)[O-])c1 (configuration not stated)	none (no result: DAT uptake mod, S1P2 antag, S1P2 ag)
COc1ccc(Nc2nc(N3CCCCC3)c3ccccc3n2)cc1	S1P2 antag 56
COc1ccc(C(=O)Nc2ccc(/C(C)=N/NC(=O)c3ccccc3O)cc2)cc1OC	none (no result: DAT uptake mod, S1P2 antag, S1P2 ag)
COc1ccc2c(c1)C(C1C(=O)CCCC1=O)c1ccccc1O2 (configuration not stated)	none
Cc1nc(OCC(=O)c2ccc(Cl)cc2)c(C#N)c2c1COC(C)(C)C2	none
Cc1nn(C)c(C)c1S(=O)(=O)N1CCC(C(=O)NC2CCCCCC2)CC1	DAT uptake mod -2.6 (no result: S1P2 antag, S1P2 ag)
CC(=O)c1ccc(NC2OC(C)C(O)C(O)C2O)cc1 (configuration not stated)	DAT uptake mod -2.8
CC1Cc2ccccc2N1C(=O)CSc1nc2c(c(=O)n(C)c(=O)n2C)n1Cc1ccc(F)cc1 (configuration not stated)	DAT uptake mod -6.9
Cc1nc2c(-c3ccc(F)cc3)c(C)nn2c(C)c1CCC(=O)NCCN1CCOCC1	none
Cc1ccc2nc(-c3ccc(SCC(=O)Nc4nc(C)cs4)nc3)[nH]c2c1	none (no result: DAT uptake mod, S1P2 antag, S1P2 ag)
Clc1ccc(CSc2nnc(-c3ccccn3)n2Cc2ccco2)c(Cl)c1	none
CCCC12C(=O)C(C)(C(c3ccccc3)=C1c1ccccc1)C1C(=O)N(c3ccc(C)cc3)C(=O)C12 (configuration not stated)	none (no result: DAT uptake mod, S1P2 antag, S1P2 ag)
Cc1nc(SCc2nc3ccccc3[nH]2)c2oc3ccccc3c2n1	S1P2 ag 23.2
CCOc1ccc(NC(=O)C(C)Oc2ccccc2C(=O)Nc2ccc(C)c(Cl)c2)cc1 (configuration not stated)	DAT uptake mod 2.66
CCOC(=O)c1cc(-c2ccc3c(c2)OCCO3)nc2c1c(C)nn2CCC#N	GALR2 agonist 7.1
Cn1ccnc1SCc1cn2cc(Br)ccc2n1	DAT uptake mod -8.74
CC1CC(NC(=O)c2cnc3n(c2=O)CCS3)CC(C)(C)C1 (configuration not stated)	DAT uptake mod -2.6 (no result: GALR2 agonist, S1P2 antag, GALR2 antag, S1P2 ag)
N#C/C(=C\c1ccc(-c2ccc(C(=O)O)cc2)o1)C(=O)NCC1CCCO1 (configuration not stated)	none (no result: DAT uptake mod, S1P2 antag, S1P2 ag)
Cc1cc(F)ccc1NCc1cc2c(cc1[N+](=O)[O-])OCO2	DAT uptake mod -8
O=C(Nc1ccc(OC(F)F)c(Cl)c1)Nc1ccc2c(c1)OCO2	DAT uptake mod -7
